target: Voltage-gated potassium channel subunit beta-2 (Rattus norvegicus) (UniProt P62483); assay: enhancers of rat Kvbeta2 NADPH turnover – biochemical, NADPH fluorescence, primary screen (AID 623); settings: Recombinant KvBeta, NADPH fluorescence decrease slope, 10 min; at 10 µM; stronger effect = lower value;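 note: fluorescence intensity change per second fitted from 20 to 320 s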
Sequence (P62483 whole entry, looked up): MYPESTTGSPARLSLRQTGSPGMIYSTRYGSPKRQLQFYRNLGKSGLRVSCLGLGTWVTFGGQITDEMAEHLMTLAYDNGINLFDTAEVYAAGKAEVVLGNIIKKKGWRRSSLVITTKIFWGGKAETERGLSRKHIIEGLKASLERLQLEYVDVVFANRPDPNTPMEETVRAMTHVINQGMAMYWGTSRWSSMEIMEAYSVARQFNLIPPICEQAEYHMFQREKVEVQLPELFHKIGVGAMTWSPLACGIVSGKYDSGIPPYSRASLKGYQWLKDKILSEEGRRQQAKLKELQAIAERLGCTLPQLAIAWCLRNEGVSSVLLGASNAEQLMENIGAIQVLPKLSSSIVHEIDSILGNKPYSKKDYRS

NADPH fluorescence slope, inactive:
CCCc1cc(C(=O)Nc2ccc(C(C)=O)cc2)no1 1.4e-06
Cc1cc(C(=O)NCc2cccnc2)n(-c2ccccc2)n1 -1.4e-05
Cc1ccc(C)c(NC(=O)CC(NCCCN2CCOCC2)C(=O)O)c1 (stereo not given) 3.9e-05
COc1c(Br)cc2c(C)c(C(=O)O)oc2c1Br -0.000118
CCOCCCNC(=O)C(c1ccc(C)cc1)N(Cc1ccc2c(c1)OCO2)C(=O)c1cnccn1 (stereo not given) 4.1e-05
CC1CCCN(S(=O)(=O)c2coc(C(N)=O)c2)C1 (stereo not given) -2.8e-05
Clc1ccc(C2=Nn3c(nnc3-c3n[nH]c4c3CCC4)SC2)cc1Cl 1.2e-05
Clc1cccc(-c2nnc(-c3ccccc3)o2)c1 3.1e-05
CCOc1ccc(NC(=O)CN(C)CC(=O)NC2CCCc3ccccc32)cc1OCC (stereo not given) -1.1e-05
Cc1nnc(SCC(=O)NCc2ccccc2)s1 -2.7e-05
CCOC(=O)CSc1nc2sc(C)c(C)c2c(=O)n1C 1.9e-05
COc1ccc(N2C(N)=C(C#N)C(c3cccnc3)C3=C2CC(C)(C)CC3=O)cc1 (stereo not given) -0.000329
Cc1ccc(OCC(O)CN2C(=O)NC(C)(C)C2=O)cc1C (stereo not given) -2.6e-05
Cc1ccccc1-n1c(Cn2c(=O)sc3ccccc32)nnc1SCC(=O)N1CCCC1 -3.9e-05
COc1ccc(-c2noc(-c3ccccc3C(=O)NCc3ccco3)n2)cc1 -4.7e-05
O=C(NCCCn1ccnc1)c1cnn2c1NC(c1ccccc1)CC2C(F)(F)F (stereo not given) 3.1e-05
CC1(C)Oc2ccc3ccc(=O)oc3c2C(N2CCCCC2)C1O (stereo not given) 1.2e-05
O=C(c1cnn2c1NC(c1ccco1)CC2C(F)(F)F)N1CCN(c2cccc(Cl)c2)CC1 (stereo not given) -6e-05
Cc1ccc(-c2nn(-c3ccccc3)cc2CN(Cc2ccccc2)C(=O)CCC(=O)O)o1 -2.6e-05
COC(=O)C1(C)NC(c2cccs2)C2C(=O)N(c3ccccc3F)C(=O)C21 (stereo not given) 2.7e-06
O=c1ccc(S(=O)(=O)N2CCC(Cc3ccccc3)CC2)c[nH]1 -5e-05
O=C(CN(CCc1ccccc1)C(=O)CNS(=O)(=O)c1ccccc1)NCC1CCCO1 (stereo not given) 2e-05
CCn1c(SCC(=O)NC)nnc1C(C)C -5.6e-05
O=C(Cn1ncc2c(=O)oc3ccccc3c21)NCC1CCCO1 (stereo not given) -1.2e-05
Cc1ccc(-c2csc3ncn(-n4c(C)ccc4C)c(=O)c23)o1 3.1e-05
CCCOc1ccc(N2C(=O)CC(SCCN)C2=O)cc1 (stereo not given) -1.8e-05
N#CC1=C(N)C(C#N)(C#N)[C@H](c2ccsc2)[C@H]2COCC=C12 2.1e-05
O=C(CCS(=O)(=O)c1cccc2nonc12)Nc1cccc2c1CCCC2 1.6e-05
C=COCCNC(=O)Nc1ccc(Cl)c(Cl)c1 -4.7e-05
COc1ccc(CN2C(=O)[C@@H]3C(c4ccc(F)cc4)=NO[C@@H]3C2=O)cc1 -5.3e-05
Cc1nc(NC(=O)C23CCC(C)(C(=O)O2)C3(C)C)sc1C (stereo not given) 8.7e-06
COc1ccc(-c2cc3n(n2)CCc2nc4ccccc4n2-3)cc1 -1.6e-05
Clc1ccc(C2Nc3ccccc3-n3cccc32)cc1 (stereo not given) 2.7e-06
CCOC(=O)c1[nH]c(C)c(C(=O)N2CCN(C(=O)c3ccco3)CC2)c1C 1.2e-05
CCCCSCCCNC(=O)CS(=O)Cc1nc(-c2cccc(C)c2)oc1C (stereo not given) 1.3e-05
O=C(COC(=O)CSc1nnc(-c2ccc(Cl)cc2)o1)NCc1ccc2c(c1)OCO2 -3.7e-05
Cc1ccc(C)c(S(=O)(=O)C(C#N)c2nc3ccccc3nc2N2CC(C)OC(C)C2)c1 (stereo not given) -1.6e-06
COC(=O)c1sc2ccccc2c1NC(=O)c1cccs1 -2.2e-05
CS(=O)(=O)N1CCN(c2ccccc2NC(=O)c2cccs2)CC1 1.2e-05
CNC(=O)c1ccc(N(Cc2ccccc2C)S(C)(=O)=O)cc1 -4.1e-05

Reference: PubChem BioAssay
